Reference: ChEMBL document CHEMBL3988442, “University of Dundee, Small-Polar-MMV Screening Library” (2021)
For some assays here: Potency and affinity values are given separately.

Key:
Design in all cases: scale not given: direction of the effect not stated beside the values
[1] = molecular target: Protein translocase subunit SecA (Escherichia coli (strain K12)) (UniProt P10408); assay: Assay to Identify E. coli SecA ATPase Inhibitors; assay type: functional; conditions: 30 µM
[2] = molecular target: T1, Ubiquitin-activating enzyme e1, putative (Leishmania donovani (strain BPK282A1)) (UniProt E9BSI1); assay: Leishmania donovani Ubiquitin Activating Enzyme (LdE1); assay type: functional; conditions: 30 µM
T1 sequence (whole entry): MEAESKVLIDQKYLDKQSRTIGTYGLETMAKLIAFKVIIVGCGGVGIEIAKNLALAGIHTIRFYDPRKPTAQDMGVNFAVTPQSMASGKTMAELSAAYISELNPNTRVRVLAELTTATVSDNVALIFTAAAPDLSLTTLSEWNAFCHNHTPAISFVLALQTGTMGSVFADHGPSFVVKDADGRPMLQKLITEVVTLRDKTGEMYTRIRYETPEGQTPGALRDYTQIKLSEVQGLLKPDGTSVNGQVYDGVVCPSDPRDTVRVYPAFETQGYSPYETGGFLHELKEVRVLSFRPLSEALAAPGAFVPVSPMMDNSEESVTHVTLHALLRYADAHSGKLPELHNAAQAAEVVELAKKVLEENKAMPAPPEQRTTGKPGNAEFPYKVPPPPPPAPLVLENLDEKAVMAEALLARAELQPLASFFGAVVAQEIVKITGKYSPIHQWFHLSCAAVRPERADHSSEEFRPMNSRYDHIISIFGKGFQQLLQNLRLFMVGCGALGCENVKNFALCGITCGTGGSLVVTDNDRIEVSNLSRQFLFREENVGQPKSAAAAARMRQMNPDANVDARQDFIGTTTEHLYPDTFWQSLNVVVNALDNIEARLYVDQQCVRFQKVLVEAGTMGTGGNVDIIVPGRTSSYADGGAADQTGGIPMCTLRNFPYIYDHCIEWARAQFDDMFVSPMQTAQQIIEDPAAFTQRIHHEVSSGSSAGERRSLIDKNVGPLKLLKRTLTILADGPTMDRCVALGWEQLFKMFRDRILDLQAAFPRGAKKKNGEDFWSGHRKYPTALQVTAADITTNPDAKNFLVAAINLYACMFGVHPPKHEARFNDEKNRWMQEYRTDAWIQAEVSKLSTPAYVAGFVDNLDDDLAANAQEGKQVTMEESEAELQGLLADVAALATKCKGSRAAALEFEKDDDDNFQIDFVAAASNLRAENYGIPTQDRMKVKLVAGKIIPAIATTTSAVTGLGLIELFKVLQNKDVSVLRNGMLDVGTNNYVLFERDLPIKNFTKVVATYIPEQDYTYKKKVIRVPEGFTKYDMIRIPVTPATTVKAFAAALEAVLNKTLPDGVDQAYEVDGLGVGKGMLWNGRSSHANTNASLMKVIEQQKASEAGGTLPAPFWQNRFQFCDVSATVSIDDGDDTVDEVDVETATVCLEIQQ

[3] = molecular target: AMP-activated protein kinase, AMPK (Homo sapiens) (UniProt P54646+O43741+P54619+Q9UGJ0+Q9Y478+Q13131+Q9UGI9); assay: AMP-dependent Kinase enzyme assay. An in vitro enzyme assay that detects ADP turnover that is directly proportional to AMPK activity. This uses naive AMPK that is activated during the assay with MK-8722; assay type: functional; conditions: 30 µM
[4] = molecular target: Sialic acid-binding Ig-like lectin 9 (Homo sapiens) (UniProt Q9Y336); assay: Hs-Siglec9 ALPHAscreen SOP 20170721; conditions: 10 µM
Sequence of Sialic acid-binding Ig-like lectin 9 (Homo sapiens) (Q9Y336 whole entry): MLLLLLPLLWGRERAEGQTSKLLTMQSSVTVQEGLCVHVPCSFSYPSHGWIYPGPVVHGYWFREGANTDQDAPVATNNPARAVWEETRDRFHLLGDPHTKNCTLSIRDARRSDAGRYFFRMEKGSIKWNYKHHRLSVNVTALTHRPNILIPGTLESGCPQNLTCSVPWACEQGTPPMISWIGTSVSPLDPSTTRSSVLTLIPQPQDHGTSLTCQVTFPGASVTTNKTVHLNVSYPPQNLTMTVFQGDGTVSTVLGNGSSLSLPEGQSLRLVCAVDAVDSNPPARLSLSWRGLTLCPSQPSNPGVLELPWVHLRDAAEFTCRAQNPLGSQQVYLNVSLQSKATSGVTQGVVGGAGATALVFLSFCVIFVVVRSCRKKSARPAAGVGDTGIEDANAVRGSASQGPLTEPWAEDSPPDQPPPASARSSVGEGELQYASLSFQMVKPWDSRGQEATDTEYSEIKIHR

[5] = test system: Trypanosoma cruzi; assay: Trypanosoma cruzi phosphomannomutase and mannose-1-phosphate guanylyltransferase assay; assay type: functional; conditions: 10 µM
[6] = molecular target: T2, Arginase-2, mitochondrial (Homo sapiens) (UniProt P78540); assay: in vitro enzyme assay to detect the production of urea directly proportional to the activity of Arginase II; assay type: functional; conditions: 33.3 µM; note: in the data most compounds retested in dose-response had high values
T2 sequence (whole entry): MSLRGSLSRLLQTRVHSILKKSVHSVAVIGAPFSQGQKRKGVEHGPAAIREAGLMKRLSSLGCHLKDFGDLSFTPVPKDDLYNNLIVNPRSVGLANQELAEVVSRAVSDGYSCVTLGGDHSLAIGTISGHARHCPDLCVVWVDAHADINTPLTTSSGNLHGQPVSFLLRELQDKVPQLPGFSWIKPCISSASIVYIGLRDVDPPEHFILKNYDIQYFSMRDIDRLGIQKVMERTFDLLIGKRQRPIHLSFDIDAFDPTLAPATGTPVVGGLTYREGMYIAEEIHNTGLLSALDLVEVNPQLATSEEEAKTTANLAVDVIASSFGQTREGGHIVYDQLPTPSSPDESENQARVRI

[7] = molecular target: T3, Proteasome subunit beta (Trypanosoma cruzi) (UniProt O96673); assay: Trypanosoma cruzi proteasome chymotrypsin-like activity (TcProtChymo) assay.; note: in the data most compounds retested in dose-response had high values; assay type: functional; conditions: 9.37 µM
T3 sequence (whole entry): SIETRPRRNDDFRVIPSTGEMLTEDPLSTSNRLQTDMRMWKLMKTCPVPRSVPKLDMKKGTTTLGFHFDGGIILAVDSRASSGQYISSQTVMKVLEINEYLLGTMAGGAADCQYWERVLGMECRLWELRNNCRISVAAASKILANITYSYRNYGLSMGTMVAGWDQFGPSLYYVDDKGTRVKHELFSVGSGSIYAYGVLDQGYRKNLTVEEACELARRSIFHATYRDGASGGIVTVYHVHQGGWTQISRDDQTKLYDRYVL

[8] = organism: Homo sapiens; assay: To identify inhibition of the IFN signalling (Jak-Stat) pathway via expression of an eGFP reporter gene under the control of an IFN-stimulated response element (ISRE) containing MxA promoter.; assay type: functional; conditions: 30 µM
[9] = molecular target: T4, Tyrosyl-tRNA synthetase, putative (Trypanosoma cruzi (strain CL Brener)) (UniProt Q4DSP6); assay: Trypanosoma cruzi tyrosyl tRNA synthetase (TcYRS) _High Tyrosine SOP; assay type: functional; conditions: 30 µM; note: in the data most compounds retested in dose-response had high values
T4 sequence (whole entry): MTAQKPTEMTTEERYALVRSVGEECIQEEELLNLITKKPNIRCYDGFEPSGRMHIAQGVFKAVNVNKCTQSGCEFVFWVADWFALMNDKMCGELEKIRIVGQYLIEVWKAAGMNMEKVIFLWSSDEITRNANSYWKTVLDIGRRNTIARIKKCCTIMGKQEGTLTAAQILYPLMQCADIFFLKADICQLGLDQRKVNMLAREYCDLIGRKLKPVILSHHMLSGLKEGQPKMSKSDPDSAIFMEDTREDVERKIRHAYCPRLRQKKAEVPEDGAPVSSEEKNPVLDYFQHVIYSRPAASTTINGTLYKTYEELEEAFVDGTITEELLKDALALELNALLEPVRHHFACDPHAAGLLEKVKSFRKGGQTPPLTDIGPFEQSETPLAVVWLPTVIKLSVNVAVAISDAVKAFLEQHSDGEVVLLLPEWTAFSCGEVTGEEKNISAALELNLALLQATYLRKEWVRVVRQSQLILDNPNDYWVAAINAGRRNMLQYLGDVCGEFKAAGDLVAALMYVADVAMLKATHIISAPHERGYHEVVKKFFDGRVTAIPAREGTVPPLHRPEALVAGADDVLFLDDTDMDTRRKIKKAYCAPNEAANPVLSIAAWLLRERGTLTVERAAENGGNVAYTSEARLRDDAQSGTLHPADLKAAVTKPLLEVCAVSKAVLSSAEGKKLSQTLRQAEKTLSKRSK

[10] = molecular target: T4, Tyrosyl-tRNA synthetase, putative (Trypanosoma cruzi (strain CL Brener)); assay: Trypanosoma cruzi tyrosyl tRNA synthetase (TcYRS) SOP; assay type: functional; conditions: 30 µM
[11] = molecular target: Chromo domain-containing protein 1 (Saccharomyces cerevisiae (strain ATCC 204508 / S288c) (Baker's yeast)) (UniProt P32657); assay: ScCHD-1 Enzyme Inhibition Assay; assay type: functional; conditions: 30 µM; note: in the data most compounds retested in dose-response had high values
Sequence of Chromo domain-containing protein 1 (Saccharomyces cerevisiae (strain ATCC 204508 / S288c) (Baker's yeast)) (P32657 whole entry, the tested form may be a part): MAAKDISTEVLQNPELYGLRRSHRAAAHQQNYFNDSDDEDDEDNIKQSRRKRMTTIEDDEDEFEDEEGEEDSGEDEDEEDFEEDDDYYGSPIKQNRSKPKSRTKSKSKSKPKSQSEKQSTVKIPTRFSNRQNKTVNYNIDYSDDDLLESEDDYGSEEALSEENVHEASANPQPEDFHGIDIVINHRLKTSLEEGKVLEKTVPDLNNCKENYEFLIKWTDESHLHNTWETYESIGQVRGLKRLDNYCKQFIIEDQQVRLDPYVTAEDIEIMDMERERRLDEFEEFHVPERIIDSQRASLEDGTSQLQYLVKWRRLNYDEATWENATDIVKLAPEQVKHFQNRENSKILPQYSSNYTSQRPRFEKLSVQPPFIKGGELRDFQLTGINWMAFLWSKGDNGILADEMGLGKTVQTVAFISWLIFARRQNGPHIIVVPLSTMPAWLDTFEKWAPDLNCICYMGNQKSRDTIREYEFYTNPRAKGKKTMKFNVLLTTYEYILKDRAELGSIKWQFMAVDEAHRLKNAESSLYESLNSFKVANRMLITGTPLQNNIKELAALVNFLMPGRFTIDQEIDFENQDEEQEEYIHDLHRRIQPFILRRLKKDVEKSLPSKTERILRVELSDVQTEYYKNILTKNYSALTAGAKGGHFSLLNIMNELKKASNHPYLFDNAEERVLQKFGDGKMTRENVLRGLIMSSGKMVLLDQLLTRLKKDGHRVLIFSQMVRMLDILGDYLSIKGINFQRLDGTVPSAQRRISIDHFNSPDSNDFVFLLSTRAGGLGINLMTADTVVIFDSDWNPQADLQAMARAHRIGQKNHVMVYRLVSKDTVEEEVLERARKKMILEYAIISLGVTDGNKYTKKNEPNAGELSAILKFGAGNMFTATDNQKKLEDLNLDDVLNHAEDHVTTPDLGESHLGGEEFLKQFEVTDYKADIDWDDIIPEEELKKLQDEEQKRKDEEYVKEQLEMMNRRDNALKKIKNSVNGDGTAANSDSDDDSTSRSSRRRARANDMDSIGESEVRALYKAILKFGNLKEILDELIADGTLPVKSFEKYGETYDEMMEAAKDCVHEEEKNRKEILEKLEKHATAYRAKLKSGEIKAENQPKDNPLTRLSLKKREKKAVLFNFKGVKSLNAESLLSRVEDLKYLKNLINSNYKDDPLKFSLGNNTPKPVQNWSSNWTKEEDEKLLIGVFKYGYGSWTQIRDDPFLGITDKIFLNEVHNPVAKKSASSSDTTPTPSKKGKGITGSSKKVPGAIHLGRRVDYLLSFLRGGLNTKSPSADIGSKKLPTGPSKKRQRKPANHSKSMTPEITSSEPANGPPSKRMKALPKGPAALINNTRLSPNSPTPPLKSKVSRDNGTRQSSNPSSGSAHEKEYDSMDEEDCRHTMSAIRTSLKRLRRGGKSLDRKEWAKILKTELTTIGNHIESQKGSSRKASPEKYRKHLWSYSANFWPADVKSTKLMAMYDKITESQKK

Sequence of Protein translocase subunit SecA (Escherichia coli (strain K12)) (P10408 whole entry): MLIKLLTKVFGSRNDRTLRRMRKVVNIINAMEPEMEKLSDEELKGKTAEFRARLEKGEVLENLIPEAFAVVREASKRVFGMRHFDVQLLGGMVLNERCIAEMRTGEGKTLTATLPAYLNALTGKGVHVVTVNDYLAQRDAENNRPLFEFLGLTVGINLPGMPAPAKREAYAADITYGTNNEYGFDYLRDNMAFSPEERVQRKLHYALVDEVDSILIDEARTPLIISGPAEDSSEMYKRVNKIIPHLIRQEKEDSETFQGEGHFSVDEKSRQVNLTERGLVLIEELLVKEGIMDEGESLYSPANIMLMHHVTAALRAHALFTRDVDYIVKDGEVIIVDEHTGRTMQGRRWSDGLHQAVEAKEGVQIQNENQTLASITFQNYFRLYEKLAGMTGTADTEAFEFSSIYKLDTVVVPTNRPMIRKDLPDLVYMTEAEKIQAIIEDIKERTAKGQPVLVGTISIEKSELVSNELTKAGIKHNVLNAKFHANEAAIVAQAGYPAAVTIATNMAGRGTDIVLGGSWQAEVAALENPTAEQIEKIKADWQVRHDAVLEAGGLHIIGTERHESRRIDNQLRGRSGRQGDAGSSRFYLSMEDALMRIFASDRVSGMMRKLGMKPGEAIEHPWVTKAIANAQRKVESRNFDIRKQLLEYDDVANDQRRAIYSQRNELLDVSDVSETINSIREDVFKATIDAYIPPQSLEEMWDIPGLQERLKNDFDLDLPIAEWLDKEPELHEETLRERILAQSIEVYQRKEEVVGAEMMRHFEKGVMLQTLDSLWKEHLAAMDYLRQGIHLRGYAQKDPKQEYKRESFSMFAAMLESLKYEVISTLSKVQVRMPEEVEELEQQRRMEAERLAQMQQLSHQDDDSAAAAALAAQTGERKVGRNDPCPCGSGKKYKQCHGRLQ

| SMILES | Percent Effect [1] | Percent Effect [2] | Percent Effect [3] | Percent Effect [4] | Percent Effect [5] | Percent Effect [6] | Percent Effect [7] | Percent Effect [8] | Percent Effect [9] | Percent Effect [10] | Percent Effect [11] |
| --- | --- | --- | --- | --- | --- | --- | --- | --- | --- | --- | --- |
| CC(C)Oc1ccc(CNC(=O)CC(F)(F)F)cc1F | -5.61% | 10.5% | -1.12% | 6.95% | -2.52% | 1.08% | 1.78% | -11.2% | 4.43% | 11.1% | -4.45% |
| CC1CCCCN1CCNC(=O)c1ccn(-c2ccc(F)cc2)n1 (stereo unspecified) | -2.64% | 18.9% | 3.92% | 3.77% | 6.51% | -16% | 18.9% | 6.78% | -26.1% | 23.5% | -19.6% |
| Cc1cc(CN2CCN(c3ccc4nncn4n3)C(C)C2)no1 (stereo unspecified) | -6.67% | 20.8% | -6.96% | 14.4% | 5.8% | 4.63% | 11.2% | 19.6% | 9.71% | 21.9% | -10.9% |
| O=C(CO[C@@H]1CC[C@H]2[C@H]1OCCN2CC1CCOCC1)N1CCCC1 | -4.19% | 0% | 2.42% | -1.24% | -3.12% | 2.08% | 11.1% | 2.51% | 8.91% | 8.54% | 1.37% |
| CCOc1cccc(C(C)NCc2ccc(OC)c(OC)c2OC)c1 (stereo unspecified) | -3% | 16% | -4.66% | 15.5% | 8.08% | 4.69% | 11.2% | 43.6% | 7.1% | 21% | -6.92% |
| c1coc(-c2nnc(CN3CCOC(Cn4cccn4)C3)o2)c1 (stereo unspecified) | -5.27% | 7.59% | -2.15% | 1.36% | 6.89% | 0.76% | 11.6% | 8.37% | 5.42% | 13.9% | -6.49% |
| Cc1nn2c(N3CCC(O)CC3)cc(-c3ccccc3)nc2c1C | -3.77% | 5.48% | -0.844% | 1.98% | -3.57% | -3.99% | 11% | 16% | 5.21% | 13.6% | -5.15% |
| COc1ncccc1CN1CCn2c(Cn3cncn3)cnc2C1 | -1.73% | 18.7% | 0.535% | -13.2% | -2.76% | 2.1% | 8.19% | -1.48% | 0% | 6.41% | -3.83% |
| CN1CCN(Cc2nc3ccccc3[nH]2)[C@H]2CS(=O)(=O)C[C@H]21 | -1.9% | 8.11% | -2.29% | -1.77% | -1.07% | -1.24% | 13.1% | 5.83% | 10.8% | 18.5% | -2.69% |
| Cc1noc([C@@]23CCO[C@@H]2CCN(C(=O)c2sccc2C)C3)n1 | -3.07% | 5.33% | 2.33% | -2.88% | 2.12% | -46.1% | 0.513% | 1.48% | 1.04% | 0% | 1.44% |
| COC(=O)CCc1c(C)nn(-c2nc(C)cc(=O)[nH]2)c1C | 2.99% | 15.6% | 14.8% | -8.75% | -3.06% | 0.645% | 4.87% | 25.4% | 7.41% | 11.5% | -5.54% |
| Cn1cnc2c1CCN(Cc1nc(-c3ccsc3)no1)C2 | -6.98% | 18.9% | -7.09% | 15.8% | 10.7% | -3.14% | 5.57% | 2.25% | 7.92% | 25.6% | -9.67% |
| CC(Cn1cccn1)NC(=O)Nc1nccs1 (stereo unspecified) | -5.47% | 10.4% | 1.39% | 4.54% | -3.37% | 0.712% | 5.57% | 17.5% | 4.85% | 19.5% | -5.22% |
| Cc1cc(CN2CCN(C(c3ccccc3)c3ccccc3)CC2)no1 | -4.43% | 12.7% | -1.9% | 14.9% | -2.55% | 1.14% | 2.87% | 15.5% | 8.37% | 11.4% | -8.11% |
| Cc1oncc1C(=O)N1CCC2(CC1)CC(c1ccccc1)C(=O)N2C (stereo unspecified) | -3.51% | -16% | -4.85% | 1.07% | 3.28% | -47.1% | 7.69% | -5.26% | -37.5% | -62.5% | -5.13% |
| CN(c1cccnn1)C1CCN(C(=O)c2ccc3c(c2)COC3)CC1 | -7.72% | -44.2% | 15.1% | 5.38% | 0.187% | 2.85% | 5.41% | 9.98% | 6.8% | 12.2% | -5.25% |
